# Of roughly 7,900 targets only a part is listed; those with a hit were picked by preference. About 0.6% of all pairs of compound and target were hits. Unmarked numbers belong to inactive results.
# Key:
# Experiment in all cases: log2 fold change, soluble protein after heating vs DMSO (PISA); higher = thermal stabilisation; K562 cells, 10 uM, 30 min; active = over 0.2 and 3.5 SD of the protein, either way, in both replicates (recomputed)
# bafetinib = compound: Cc1ccc(NC(=O)c2ccc(CN3CC[C@H](N(C)C)C3)c(C(F)(F)F)c2)cc1Nc1nccc(-c2cncnc2)n1 [bafetinib]
# How it was run: (§1)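 K562 cells at 2×10^6 cells/mL were given 10 μM compound for 30 min. Aliquots then went through 3 min of heating across 48°C-58°C, were pooled, and were extracted in PBS with 0.5% NP-40 at 4°C, and the supernatant after 21,000xg for 90 min was quantified by TMTpro 16plex LC-MS/MS with channel sums equalised. Thermal stability relative to control samples, from duplicates, is given as log2 fold change.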
# [1] = compound: Cc1cccc(CC(=O)N2CCc3c2ccc(-c2cn(C)c4ncnc(N)c24)c3F)n1
# How it was run: as §1
# nilotinib = compound: Cc1cn(-c2cc(NC(=O)c3ccc(C)c(Nc4nccc(-c5cccnc5)n4)c3)cc(C(F)(F)F)c2)cn1 [nilotinib]
# How it was run: as §1
# [2] = compound: Cc1nc(Nc2n[nH]c3c2CN(C(=O)N[C@H](CN(C)C)c2ccccc2)C3(C)C)c2sccc2n1
# How it was run: as §1
# dasatinib = compound: Cc1nc(Nc2ncc(C(=O)Nc3c(C)cccc3Cl)s2)cc(N2CCN(CCO)CC2)n1 [dasatinib]
# How it was run: as §1
# [3] = compound: Cc1ncc(-c2ccnc(Nc3ccc(S(C)(=O)=O)cc3)n2)n1C(C)C
# How it was run: as §1
# [4] = compound: Cn1cc(-c2ccc3c(c2)CCN3C(=O)Cc2cccc(C(F)(F)F)c2)c2c(N)ncnc21
# How it was run: as §1
# [5] = compound: Cn1cc(-c2ccc3nnc(C(F)(F)c4ccc5ncccc5c4)n3n2)cn1
# How it was run: as §1
# tipifarnib = compound: Cn1cncc1[C@@](N)(c1ccc(Cl)cc1)c1ccc2c(c1)c(-c1cccc(Cl)c1)cc(=O)n2C [tipifarnib]
# How it was run: as §1
# mubritinib = compound: FC(F)(F)c1ccc(/C=C/c2nc(COc3ccc(CCCCn4ccnn4)cc3)co2)cc1 [mubritinib]
# How it was run: as §1
# [6] = compound: NC(=O)Nc1cc(-c2cccc(F)c2)sc1C(=O)N[C@H]1CCCNC1
# How it was run: as §1
# [7] = compound: NC(=O)c1cnc(N[C@@H]2CCCC[C@@H]2N)nc1Nc1cccc(-n2nccn2)c1
# How it was run: as §1
# [8] = compound: NC1(c2ccc(-c3nc4ccn5c(=O)[nH]nc5c4cc3-c3ccccc3)cc2)CCC1
# How it was run: as §1
# [9] = compound: NCC(=O)Nc1ccc(-n2nc(C(F)(F)F)cc2-c2ccc3c(ccc4ccccc43)c2)cc1
# How it was run: as §1
# entinostat = compound: Nc1ccccc1NC(=O)c1ccc(CNC(=O)OCc2cccnc2)cc1 [entinostat]
# How it was run: as §1
# vorinostat = compound: O=C(CCCCCCC(=O)Nc1ccccc1)NO [vorinostat]
# How it was run: as §1
# citarinostat = compound: O=C(CCCCCCNC(=O)c1cnc(N(c2ccccc2)c2ccccc2Cl)nc1)NO [citarinostat]
# How it was run: as §1
# silmitasertib = compound: O=C(O)c1ccc2c(c1)nc(Nc1cccc(Cl)c1)c1ccncc12 [silmitasertib]
# How it was run: as §1
# [10] = compound: O=C1NC(=O)C(c2cnc3ccccn23)=C1c1cn2c3c(cc(F)cc13)CN(C(=O)N1CCCCC1)CC2
# How it was run: as §1
# [11] = compound: c1cc(OCCN2CCCCC2)cc(-c2n[nH]c3ccc(-c4nnc[nH]4)cc23)c1
# How it was run: as §1
# Chain of UniProt P27986 (P27986 whole entry, looked up): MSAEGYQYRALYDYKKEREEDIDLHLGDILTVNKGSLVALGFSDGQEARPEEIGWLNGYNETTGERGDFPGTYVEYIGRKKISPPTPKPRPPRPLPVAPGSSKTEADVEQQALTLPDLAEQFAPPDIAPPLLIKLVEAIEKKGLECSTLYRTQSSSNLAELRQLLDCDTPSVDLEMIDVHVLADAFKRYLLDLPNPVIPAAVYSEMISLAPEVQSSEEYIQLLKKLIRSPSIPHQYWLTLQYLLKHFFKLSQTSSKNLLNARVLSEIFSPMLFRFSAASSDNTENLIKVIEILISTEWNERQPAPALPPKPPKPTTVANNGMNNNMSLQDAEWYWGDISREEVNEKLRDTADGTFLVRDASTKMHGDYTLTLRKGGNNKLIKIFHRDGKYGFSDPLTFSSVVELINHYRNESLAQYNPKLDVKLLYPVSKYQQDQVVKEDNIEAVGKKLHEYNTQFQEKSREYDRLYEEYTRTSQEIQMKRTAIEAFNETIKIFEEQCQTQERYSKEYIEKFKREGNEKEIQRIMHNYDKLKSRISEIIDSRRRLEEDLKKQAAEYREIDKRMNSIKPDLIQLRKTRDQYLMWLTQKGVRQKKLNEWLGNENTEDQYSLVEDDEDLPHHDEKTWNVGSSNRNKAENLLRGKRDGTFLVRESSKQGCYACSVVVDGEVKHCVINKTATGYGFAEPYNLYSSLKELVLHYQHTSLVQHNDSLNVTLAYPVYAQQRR
# Chain of UniProt Q9UG56 (Q9UG56 whole entry, looked up): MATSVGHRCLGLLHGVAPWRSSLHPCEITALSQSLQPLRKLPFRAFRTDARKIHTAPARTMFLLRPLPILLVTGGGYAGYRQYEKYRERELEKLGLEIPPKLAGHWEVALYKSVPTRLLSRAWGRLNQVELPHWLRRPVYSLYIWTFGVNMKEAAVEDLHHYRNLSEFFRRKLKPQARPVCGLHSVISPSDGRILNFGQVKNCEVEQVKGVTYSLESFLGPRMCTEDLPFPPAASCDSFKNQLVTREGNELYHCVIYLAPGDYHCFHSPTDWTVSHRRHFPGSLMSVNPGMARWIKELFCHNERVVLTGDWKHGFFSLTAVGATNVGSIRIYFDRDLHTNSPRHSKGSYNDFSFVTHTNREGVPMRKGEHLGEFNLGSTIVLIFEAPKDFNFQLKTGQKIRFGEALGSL
# Chain of UniProt Q05209 (Q05209 whole entry, looked up): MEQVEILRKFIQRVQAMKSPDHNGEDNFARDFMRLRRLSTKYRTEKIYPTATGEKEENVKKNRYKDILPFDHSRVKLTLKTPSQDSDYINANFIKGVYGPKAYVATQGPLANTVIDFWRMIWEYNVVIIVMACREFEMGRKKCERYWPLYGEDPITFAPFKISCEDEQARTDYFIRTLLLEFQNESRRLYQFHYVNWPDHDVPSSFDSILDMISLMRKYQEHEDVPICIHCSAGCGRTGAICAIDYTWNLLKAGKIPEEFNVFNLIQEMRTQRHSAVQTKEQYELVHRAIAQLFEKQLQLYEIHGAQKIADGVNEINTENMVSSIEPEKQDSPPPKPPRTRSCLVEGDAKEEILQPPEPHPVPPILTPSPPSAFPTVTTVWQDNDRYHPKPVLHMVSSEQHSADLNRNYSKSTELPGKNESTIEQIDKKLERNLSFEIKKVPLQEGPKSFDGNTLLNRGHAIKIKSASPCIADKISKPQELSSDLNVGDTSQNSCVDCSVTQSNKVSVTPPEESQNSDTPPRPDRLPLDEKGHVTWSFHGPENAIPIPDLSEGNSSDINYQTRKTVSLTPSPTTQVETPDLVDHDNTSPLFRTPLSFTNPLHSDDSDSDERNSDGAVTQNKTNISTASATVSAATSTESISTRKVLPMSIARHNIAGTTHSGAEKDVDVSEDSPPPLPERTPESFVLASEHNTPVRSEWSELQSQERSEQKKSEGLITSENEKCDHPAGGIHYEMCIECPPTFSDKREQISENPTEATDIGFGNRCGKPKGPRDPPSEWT
# Chain of UniProt Q7RTV0 (Q7RTV0 whole entry, looked up): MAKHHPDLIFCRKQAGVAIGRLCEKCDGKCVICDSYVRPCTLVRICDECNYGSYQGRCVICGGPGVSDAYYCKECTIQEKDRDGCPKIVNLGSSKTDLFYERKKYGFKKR
# Chain of UniProt Q8NEB9 (Q8NEB9 whole entry, looked up): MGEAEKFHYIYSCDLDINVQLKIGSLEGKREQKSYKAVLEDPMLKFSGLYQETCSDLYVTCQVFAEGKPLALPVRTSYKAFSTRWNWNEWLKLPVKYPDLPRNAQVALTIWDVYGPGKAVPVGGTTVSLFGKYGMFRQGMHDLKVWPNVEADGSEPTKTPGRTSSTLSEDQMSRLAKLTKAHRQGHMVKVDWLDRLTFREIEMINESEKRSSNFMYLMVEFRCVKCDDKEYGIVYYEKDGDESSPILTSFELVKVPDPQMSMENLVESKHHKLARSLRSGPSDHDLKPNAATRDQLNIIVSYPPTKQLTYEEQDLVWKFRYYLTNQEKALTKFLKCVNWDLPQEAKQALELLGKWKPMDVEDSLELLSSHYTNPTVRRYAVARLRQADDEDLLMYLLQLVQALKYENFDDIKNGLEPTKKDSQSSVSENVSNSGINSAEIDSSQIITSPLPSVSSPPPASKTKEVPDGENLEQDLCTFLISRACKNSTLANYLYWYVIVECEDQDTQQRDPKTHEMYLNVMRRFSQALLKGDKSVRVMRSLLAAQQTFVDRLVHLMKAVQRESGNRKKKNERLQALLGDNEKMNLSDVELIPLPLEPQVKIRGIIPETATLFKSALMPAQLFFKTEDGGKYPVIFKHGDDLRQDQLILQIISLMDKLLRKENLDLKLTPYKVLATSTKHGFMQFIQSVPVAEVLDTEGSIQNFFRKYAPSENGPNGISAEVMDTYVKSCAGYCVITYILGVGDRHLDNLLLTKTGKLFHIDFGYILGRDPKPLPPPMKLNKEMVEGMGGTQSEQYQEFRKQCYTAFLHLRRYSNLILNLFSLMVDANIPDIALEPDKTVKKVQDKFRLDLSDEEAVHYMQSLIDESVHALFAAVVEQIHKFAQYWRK
# Chain of UniProt P49585 (P49585 whole entry, looked up): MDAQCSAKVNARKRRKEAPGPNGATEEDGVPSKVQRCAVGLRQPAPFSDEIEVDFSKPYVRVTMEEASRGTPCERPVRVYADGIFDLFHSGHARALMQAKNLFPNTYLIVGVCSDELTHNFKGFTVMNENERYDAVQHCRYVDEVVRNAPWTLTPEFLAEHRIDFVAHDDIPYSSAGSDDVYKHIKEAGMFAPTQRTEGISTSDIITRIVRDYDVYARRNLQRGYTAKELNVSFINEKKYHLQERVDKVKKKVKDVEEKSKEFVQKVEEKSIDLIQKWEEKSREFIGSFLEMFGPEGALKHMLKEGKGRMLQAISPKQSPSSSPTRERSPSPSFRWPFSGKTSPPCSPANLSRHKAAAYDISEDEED
# Chain of UniProt Q10713 (Q10713 whole entry, looked up): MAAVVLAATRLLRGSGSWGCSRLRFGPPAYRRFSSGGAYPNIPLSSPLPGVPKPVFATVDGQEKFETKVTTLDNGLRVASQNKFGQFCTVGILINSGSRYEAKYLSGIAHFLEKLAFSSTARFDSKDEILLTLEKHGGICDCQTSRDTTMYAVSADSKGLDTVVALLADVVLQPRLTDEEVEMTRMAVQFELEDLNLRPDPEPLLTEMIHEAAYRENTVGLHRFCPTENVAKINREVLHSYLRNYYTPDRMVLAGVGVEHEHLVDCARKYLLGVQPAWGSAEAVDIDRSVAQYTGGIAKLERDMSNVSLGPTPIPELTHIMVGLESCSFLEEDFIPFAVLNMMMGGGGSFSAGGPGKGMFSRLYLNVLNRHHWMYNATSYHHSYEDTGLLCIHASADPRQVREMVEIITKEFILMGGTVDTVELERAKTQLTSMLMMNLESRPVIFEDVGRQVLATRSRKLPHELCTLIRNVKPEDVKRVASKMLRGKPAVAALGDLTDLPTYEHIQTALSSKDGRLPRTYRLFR
# Chain of UniProt P14618 (P14618 whole entry, looked up): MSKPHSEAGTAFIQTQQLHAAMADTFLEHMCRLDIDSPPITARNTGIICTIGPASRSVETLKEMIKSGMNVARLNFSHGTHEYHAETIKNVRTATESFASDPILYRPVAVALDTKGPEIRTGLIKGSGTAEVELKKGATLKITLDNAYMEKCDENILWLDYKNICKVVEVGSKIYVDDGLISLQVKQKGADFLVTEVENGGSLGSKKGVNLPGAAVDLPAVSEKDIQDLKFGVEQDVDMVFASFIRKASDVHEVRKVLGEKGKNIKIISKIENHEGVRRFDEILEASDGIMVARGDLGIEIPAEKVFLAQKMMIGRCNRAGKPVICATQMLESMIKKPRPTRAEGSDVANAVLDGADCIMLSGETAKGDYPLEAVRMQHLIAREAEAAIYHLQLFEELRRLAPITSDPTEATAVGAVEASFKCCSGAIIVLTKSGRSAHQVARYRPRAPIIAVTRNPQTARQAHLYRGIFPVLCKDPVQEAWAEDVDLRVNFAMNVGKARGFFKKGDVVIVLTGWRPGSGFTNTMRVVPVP
# Chain of UniProt P15735 (P15735 whole entry, looked up): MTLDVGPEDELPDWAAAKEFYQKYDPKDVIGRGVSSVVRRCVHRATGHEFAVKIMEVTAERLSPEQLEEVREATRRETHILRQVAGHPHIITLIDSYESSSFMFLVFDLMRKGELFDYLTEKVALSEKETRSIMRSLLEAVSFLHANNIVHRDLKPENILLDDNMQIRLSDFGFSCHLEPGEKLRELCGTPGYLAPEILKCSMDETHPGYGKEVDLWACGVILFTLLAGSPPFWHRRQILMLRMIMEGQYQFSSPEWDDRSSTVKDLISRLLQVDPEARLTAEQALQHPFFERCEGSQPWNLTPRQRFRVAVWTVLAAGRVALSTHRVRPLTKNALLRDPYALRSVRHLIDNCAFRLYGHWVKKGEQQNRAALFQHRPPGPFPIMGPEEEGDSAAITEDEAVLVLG
Target,log2 fold change (bafetinib),log2 fold change [1],log2 fold change (nilotinib),log2 fold change [2],log2 fold change (dasatinib),log2 fold change [3],log2 fold change [4],log2 fold change [5],log2 fold change (tipifarnib),log2 fold change (mubritinib),log2 fold change [6],log2 fold change [7],log2 fold change [8],log2 fold change [9],log2 fold change (entinostat),log2 fold change (vorinostat),log2 fold change (citarinostat),log2 fold change (silmitasertib),log2 fold change [10],log2 fold change [11]
PLK1 (UniProt P53350),-0.048,0.003,-0.062,-1.37 (active),-0.125,0.152,0.006,-0.013,0.019,0.003,-0.399 (active),0.033,-0.024,0.005,-0.005,0.002,0.019,-0.135,0.032,-0.103
PKM (UniProt P14618),-0.023,-0.012,-0.011,-0.004,0.024,-0.009,0.015,0.006,0.005,0.035,0.01,-0.029,0.011,-0.025,-0.013,-0.009,0.016,-0.016,-0.032,-0.02
PMPCA (UniProt Q10713),0.063,0.016,0.024,0.057,0.54 (active),-0.096,0.067,0.04,0.285 (active),0.087,-0.091,-0.059,-0.02,-0.053,-0.018,-0.016,0.017,-0.061,0.01,0.015
PTDSS1 (UniProt P48651),-0.125,0.092,-0.166,0.084,-0.002,0.017,-0.089,0.042,0.018,-0.074,0.043,-0.045,0.022,-0.007,-0.058,0.199,-0.051,0.091,0.184,-0.06
PTPA (UniProt A6PVN8),-0.122,-0.084,-0.134,0.008,0.075,0.013,-0.075,0.05,0.232,0.114,-0.015,-0.057,-0.062,-0.003,-0.04,0.099,-0.098,0.266,0.05,-0.05
PIK3C3 (UniProt Q8NEB9),0.065,-0.011,0.043,-0.039,-0.04,0.202,-0.035,-0.006,0.047,0.042,0.068,0.117,-0.018,-0.015,-0.03,-0.038,-0.038,0.051,0.078,-0.041
PRKCQ (UniProt Q04759),-0.027,0.024,-0.051,-0.821 (active),-0.171,0.003,0.069,0.031,-0.134,0.12,-0.337 (active),-0.135,-0.198,-0.052,0.002,0.035,0.001,0.002,-0.021,-0.187
PPIL2 (UniProt Q13356),-0.008,0.032,-0.056,-0.086,-0.127,0.068,0.03,0.046,-0.142,0.011,-0.069,-0.058,-0.077,-0.1,0.059,0.063,0.065,0.083,-0.07,-0.014
PHF5A (UniProt Q7RTV0),-0.097,-0.047,-0.018,0.012,0.102,0.086,-0.031,0.03,0.031,-0.025,-0.004,0.009,0.101,0.051,-0.017,-0.08,0.014,0.082,-0.024,-0.003
PIK3R1 (UniProt P27986),-0.061,0.029,-0.074,0.015,-0.117,0.108,0.009,-0.013,-0.026,0.017,-0.08,-0.056,-0.016,-0.021,-0.026,0.029,0.007,-0.013,0.028,0.126
PHKG2 (UniProt P15735),-0.047,0.044,-0.177,0.321 (active),-0.306,0.011,-0.024,-0.017,-0.046,-0.127,0.417 (active),0.088,-0.064,-0.035,-0.007,0,0.122,0.052,0.023,-0.045
PCYT1A (UniProt P49585),-0.142,0.035,-1.47 (active),-0.129,-0.185,-0.04,0.033,0.001,0.006,0.176,-0.015,-0.093,-0.234,-0.066,0.033,0.086,0.081,0.022,-0.06,-0.002
PLCG1 isoform 2 (UniProt P19174),-0.054,-0.08,-0.072,0.079,-0.257,0.024,0.031,0.005,-0.144,0.11,0.01,-0.193,-0.197,-0.109,0.04,-0.003,0.059,0.01,0,-0.066
PISD (UniProt Q9UG56),-0.042,-0.007,-0.053,-0.003,-0.029,0.105,-0.068,-0.02,-0.005,0.103,0.023,0.019,-0.009,0.045,-0.047,0.069,0.035,-0.019,-0.097,-0.006
PTPN12 (UniProt Q05209),-0.052,0.008,-0.022,-0.122,-0.059,0.074,-0.116,-0.086,-0.081,0.021,0.037,-0.023,-0.1,-0.012,0.038,-0.01,0.019,0.163,0.014,-0.015
